Data taken from PubChem BioAssay.
Results filed as inconclusive are left out. Active and inactive are the calls of the source.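 The calls were made as follows, unless noted: active = inhibition above the screen-wide mean plus 3 SD, about 51%; inactive = the rest.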

Columns and labels:
[1] = rapamycin-like changes in RPL19A-GFP expression – cell-based, S. cerevisiae, multiplex flow cytometry, primary screen (AID 1862; in the data active = percent of DMSO control GFP below about 86%;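 also: lower values mimic rapamycin by blocking the RPL19A rise seen in DMSO cells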); settings: S. cerevisiae RPL19A-GFP strain, flow cytometry fluorescence, 3 h; at 10 µM; stronger effect = lower value
[2] = TOR pathway GLN3 branch reporter MEP2-GFP changes – S. cerevisiae, multiplex flow cytometry, primary screen (AID 1867;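 active = GFP response, as percent of the DMSO control, above the screen-wide mean plus 3 SD, about 139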;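 also: median GFP channel fluorescence of barcode-gated MEP2-GFP cells measured by flow cytometry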); settings: S. cerevisiae MEP2-GFP strain, 3 h, at 10 µM, stronger effect = higher value, 100% means same as DMSO wells
[3] = TOR pathway RTG branch CIT2 reporter changes – S. cerevisiae, GFP fusion, multiplex flow cytometry, primary screen (AID 1870;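 active = percent response above a set limit, the screen-wide mean plus 3 SD, cut at about 130% in these data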;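 also: barcoded CIT2-GFP strain pooled with four other GFP strains with rapamycin as positive control; median GFP fluorescence per well over plate mean of DMSO wells so 100% = DMSO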); settings: S. cerevisiae CIT2-GFP expression, 3 h, at 10 µM, stronger effect = higher value
[4] = TOR pathway LAP4-GFP level changes – S. cerevisiae, multiplex flow cytometry, primary screen (AID 1873;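 active = GFP signal, as percent of the solvent control, above the screen mean plus 3 SD, about 149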); settings: S. cerevisiae LAP4-GFP expression, 3 h, at 10 µM, stronger effect = higher value
[5] = yeast AGP1-GFP level changes, GLN3 branch – cell-based, multiplex flow cytometry, S. cerevisiae, primary screen (AID 1887;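 active = GFP signal above the screen-wide mean plus 3 SD, that is over about 124.5% of the solvent control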;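 also: AGP1-GFP fusion strain of S. cerevisiae within a five-strain barcoded multiplex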); settings: 3 h, at 10 µM, stronger effect = higher value
[6] = reduced mouse 2C T cell binding to pMHC/ICAM-1 vesicles – MLPCN validation set, flow cytometry, LFA-1/ICAM-1 modulator project, pilot screen (AID 2523;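 active = response below a set limit, under 55% cells CD8-positive and vesicle-bound, and CD8 cells' 90th-percentile brightness under 279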;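 as to vesicle binding response: mean PE anti-B7-1 fluorescence of CD8+ cells relative to row control; 100% = QL9-loaded vesicles with DMSO vehicle in the same plate row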); settings: 2C mouse CD8+ T cells, at 7 µM, stronger effect = lower value; double positive events: measured here: CD8+/vesicle+ event percentage
[7] = target: Integrin beta-1 (Homo sapiens) + Integrin alpha-4 (Homo sapiens) (UniProt P13612+P05556); test: alpha4beta1 integrin LIBS antibody binding reduction – U937 cells, HUTS-21 mAb, flow cytometry, validation set, VLA-4 allosteric modulator project, pilot screen (AID 2674;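 active = inhibition above 50%, about 3 SD of the validation set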;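 also: antibody binding induced by the VLA-4 ligand LDV present at three times its Kd; 0% = LDV ligand with antibody and no compound and 100% = antibody without LDV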); settings: HUTS-21 LIBS mAb binding, at 6.7 µM, stronger effect = higher value, binding induced by LDV ligand
Chain of Integrin beta-1 (Homo sapiens) + Integrin alpha-4 (Homo sapiens) (P05556 whole entry, looked up): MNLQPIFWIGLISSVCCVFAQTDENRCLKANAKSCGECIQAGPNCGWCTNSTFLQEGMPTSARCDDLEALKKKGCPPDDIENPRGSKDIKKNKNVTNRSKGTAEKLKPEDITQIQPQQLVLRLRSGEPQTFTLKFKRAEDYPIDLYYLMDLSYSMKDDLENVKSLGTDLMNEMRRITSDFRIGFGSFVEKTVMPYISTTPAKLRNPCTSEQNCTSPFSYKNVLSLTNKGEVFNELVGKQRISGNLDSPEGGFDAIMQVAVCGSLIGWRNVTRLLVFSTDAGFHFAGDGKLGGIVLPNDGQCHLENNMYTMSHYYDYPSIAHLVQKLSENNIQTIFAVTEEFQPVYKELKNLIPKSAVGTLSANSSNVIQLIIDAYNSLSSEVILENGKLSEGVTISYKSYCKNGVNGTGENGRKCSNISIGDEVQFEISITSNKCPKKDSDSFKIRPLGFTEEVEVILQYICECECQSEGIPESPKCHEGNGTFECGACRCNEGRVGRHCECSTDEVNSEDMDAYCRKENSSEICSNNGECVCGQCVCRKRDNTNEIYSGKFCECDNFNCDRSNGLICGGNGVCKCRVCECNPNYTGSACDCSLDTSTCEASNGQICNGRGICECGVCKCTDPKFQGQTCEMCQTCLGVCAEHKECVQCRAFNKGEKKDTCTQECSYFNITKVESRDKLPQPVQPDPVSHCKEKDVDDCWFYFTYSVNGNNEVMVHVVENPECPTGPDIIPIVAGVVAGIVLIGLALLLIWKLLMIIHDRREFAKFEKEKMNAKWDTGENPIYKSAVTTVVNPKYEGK
Chain of Integrin beta-1 (Homo sapiens) + Integrin alpha-4 (Homo sapiens) (P13612 whole entry, looked up): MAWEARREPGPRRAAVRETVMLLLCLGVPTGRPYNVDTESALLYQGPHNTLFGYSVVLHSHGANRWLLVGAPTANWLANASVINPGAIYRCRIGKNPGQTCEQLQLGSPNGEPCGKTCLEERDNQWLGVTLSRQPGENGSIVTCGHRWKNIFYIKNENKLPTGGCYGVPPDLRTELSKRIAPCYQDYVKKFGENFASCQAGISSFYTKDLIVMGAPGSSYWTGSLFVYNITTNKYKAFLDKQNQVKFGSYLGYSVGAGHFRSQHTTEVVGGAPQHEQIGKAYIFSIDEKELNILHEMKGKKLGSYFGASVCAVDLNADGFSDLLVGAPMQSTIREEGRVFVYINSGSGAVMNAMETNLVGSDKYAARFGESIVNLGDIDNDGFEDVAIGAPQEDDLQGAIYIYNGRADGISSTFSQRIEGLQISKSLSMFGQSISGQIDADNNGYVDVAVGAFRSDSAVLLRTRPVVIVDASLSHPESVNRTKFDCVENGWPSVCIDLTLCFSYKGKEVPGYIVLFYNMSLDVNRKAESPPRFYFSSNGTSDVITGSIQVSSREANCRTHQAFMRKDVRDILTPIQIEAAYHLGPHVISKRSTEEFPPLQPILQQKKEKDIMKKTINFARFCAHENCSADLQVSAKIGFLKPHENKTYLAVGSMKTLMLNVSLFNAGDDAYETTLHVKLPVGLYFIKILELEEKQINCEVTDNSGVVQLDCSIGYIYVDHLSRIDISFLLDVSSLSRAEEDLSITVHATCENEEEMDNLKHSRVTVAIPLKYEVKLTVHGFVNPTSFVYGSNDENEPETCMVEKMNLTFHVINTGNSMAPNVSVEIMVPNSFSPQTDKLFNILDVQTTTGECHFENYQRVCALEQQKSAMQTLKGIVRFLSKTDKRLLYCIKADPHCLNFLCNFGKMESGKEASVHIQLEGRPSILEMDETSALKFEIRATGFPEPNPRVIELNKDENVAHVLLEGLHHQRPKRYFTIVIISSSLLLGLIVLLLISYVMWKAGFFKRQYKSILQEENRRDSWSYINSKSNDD

[8] = calorie-restriction mimetic ROS inhibitors, yeast – validation compound set, pilot screen (AID 2706;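 active = superoxide response below 65% of plate, a cut near 3 SD across the whole screen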;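 also: yeast exposed to compound for one week at 30 degrees C before staining; 100% = mean of all compound wells on the same plate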); settings: S. cerevisiae aging, superoxide DHE fluorescence; at 10 µM; stronger effect = lower value
[9] = target: Beta-adrenergic receptor kinase 1 (Homo sapiens) (UniProt P25098); test: GRK2 binders displacing RNA aptamer, biochemical, validation, human GRK2, bead flow cytometry (AID 488806;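 active = aptamer binding inhibition above 30%, about 3 SD of noise from non-fluorescent compounds; inactive = inhibition at or below 30%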); settings: bead-bound GRK2, FAM-aptamer displacement, at 10 µM, stronger effect = higher value
Chain of Beta-adrenergic receptor kinase 1 (Homo sapiens) (P25098 whole entry, looked up): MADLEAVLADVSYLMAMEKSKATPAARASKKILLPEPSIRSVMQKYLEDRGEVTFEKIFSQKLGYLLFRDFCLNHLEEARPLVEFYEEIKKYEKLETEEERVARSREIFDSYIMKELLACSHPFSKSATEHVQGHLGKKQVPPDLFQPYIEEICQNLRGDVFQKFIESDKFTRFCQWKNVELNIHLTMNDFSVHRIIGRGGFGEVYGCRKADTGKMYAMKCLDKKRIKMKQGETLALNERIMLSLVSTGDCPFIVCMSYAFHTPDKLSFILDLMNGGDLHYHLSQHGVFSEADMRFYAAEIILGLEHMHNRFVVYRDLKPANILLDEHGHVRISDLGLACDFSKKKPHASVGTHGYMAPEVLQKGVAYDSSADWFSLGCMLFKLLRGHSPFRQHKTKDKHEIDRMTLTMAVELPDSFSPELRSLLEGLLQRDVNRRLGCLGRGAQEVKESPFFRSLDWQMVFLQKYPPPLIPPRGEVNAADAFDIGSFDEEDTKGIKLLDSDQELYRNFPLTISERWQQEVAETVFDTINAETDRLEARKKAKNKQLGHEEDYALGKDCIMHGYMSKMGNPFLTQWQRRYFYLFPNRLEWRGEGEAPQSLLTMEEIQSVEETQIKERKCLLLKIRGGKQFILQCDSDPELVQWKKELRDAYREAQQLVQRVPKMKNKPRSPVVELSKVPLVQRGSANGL

[10] = target: Beta-2 adrenergic receptor (Homo sapiens) (UniProt P07550); test: agonist-induced loss of surface beta2AR – cell-based, FAP fluorogen, flow cytometry, validation set, pilot screen (AID 504459;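 active = percent response above 42, roughly 3 SD of non-fluorescent test compounds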;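 also: agonist-driven loss of surface beta2AR via internalization measured by FAP dye flow cytometry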); settings: Am2.2-beta2AR cells, at 10 µM, stronger effect = higher value
Chain of Beta-2 adrenergic receptor (Homo sapiens) (P07550 whole entry, looked up): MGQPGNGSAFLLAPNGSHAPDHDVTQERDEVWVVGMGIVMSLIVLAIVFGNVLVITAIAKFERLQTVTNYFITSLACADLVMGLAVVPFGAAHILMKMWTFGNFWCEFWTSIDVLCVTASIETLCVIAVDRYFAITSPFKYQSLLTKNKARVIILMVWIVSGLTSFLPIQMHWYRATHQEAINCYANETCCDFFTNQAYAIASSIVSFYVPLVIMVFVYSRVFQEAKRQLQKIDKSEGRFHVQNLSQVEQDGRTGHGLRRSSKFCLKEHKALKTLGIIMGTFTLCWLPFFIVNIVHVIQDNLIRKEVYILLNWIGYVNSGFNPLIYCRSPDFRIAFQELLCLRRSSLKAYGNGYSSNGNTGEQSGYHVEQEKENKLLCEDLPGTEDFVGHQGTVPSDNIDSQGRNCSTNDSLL

[11] = target: AP-2 complex subunit beta (Homo sapiens) (UniProt P63010); test: beta-arrestin/AP2 interaction blockers – biochemical, validation set, GST-AP2 beads, flow cytometry, pilot screen (AID 504541;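 active = inhibition above 54%, about 3 SD of non-fluorescent compounds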;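 also: AP2 carries R879A mutation and is captured from E. coli lysate; bead-bound FITC arrestin peptide fluorescence measuring arrestin peptide binding to AP2; 0% = DMSO wells and 100% = excess unlabeled arrestin peptide control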); settings: FITC arrestin peptide, at 10 µM, stronger effect = higher value, AP2 beta2 appendage fragment, R879A mutant
Chain of AP-2 complex subunit beta (Homo sapiens) (P63010 whole entry, looked up, the tested form may be a part, one chain of several): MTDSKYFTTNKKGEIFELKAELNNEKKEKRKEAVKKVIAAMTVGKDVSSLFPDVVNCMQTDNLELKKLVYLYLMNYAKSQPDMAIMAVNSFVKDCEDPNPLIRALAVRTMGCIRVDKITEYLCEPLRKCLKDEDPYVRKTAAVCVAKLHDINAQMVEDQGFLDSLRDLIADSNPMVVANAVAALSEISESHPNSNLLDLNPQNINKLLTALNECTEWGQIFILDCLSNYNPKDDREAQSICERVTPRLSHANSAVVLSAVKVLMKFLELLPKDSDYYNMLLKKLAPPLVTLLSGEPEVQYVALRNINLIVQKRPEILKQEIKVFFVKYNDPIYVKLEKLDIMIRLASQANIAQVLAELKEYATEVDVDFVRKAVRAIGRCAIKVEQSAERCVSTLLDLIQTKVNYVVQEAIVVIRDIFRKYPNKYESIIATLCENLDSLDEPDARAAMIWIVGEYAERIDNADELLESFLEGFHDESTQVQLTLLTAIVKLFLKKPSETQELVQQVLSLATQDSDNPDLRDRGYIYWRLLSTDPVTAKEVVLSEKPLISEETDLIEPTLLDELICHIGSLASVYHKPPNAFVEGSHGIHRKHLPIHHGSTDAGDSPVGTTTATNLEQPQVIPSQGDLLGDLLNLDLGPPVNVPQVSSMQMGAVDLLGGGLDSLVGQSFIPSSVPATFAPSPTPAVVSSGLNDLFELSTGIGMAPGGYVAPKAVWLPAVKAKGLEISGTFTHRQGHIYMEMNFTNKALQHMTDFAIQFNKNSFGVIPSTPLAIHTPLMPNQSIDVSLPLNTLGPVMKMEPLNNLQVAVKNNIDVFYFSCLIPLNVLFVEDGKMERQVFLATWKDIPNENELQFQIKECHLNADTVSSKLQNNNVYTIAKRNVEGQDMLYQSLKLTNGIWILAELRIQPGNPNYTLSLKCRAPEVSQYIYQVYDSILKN

[12] = cytosolic pH regulators acting via V-ATPase – S. cerevisiae, pHLuorin, HTS validation (AID 504600; in the data active = response above about 15%;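 also: plate controls were DMSO for no effect and reference compound for full effect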); settings: V-ATPase proton transport, at 10 µM, stronger effect = higher value
[13] = tested on: anti-desmoglein-3 scFv antibody binding to human DSG3; test: blockers of pathogenic pemphigus antibody–desmoglein-3 binding – biochemical, validation compound set, bead-based, flow cytometry, pilot screen (AID 588368;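 active = binding below the plate cutoff, the plate median minus 3 SD, with a reading above zero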;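 also: signal is the median channel fluorescence of bead-bound GFP antibody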); settings: Protein G beads, DSG3-Fc, scFv-GFP binding, at 10 µM, stronger effect = lower value
[14] = Nile Red efflux blockade in pump-expressing yeast – validation compound set, multiplex, phenotypic, pilot screen (AID 588506;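 active = efflux inhibition above 0.42, the validation set average plus 4 SD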;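 also: Nile Red retained in cells so higher fluorescence means more efflux inhibition; 0 = negative control wells and 1 = enniatin B 25 µM full block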); settings: S. cerevisiae pump-expressing triplex, Nile Red efflux flow cytometry; at 10 µM; stronger effect = higher value; the pumps come from Candida albicans
[15] = target: ATP-binding cassette sub-family B member 6 (Homo sapiens) (UniProt Q9NP58); test: blockers of ABCB6-driven porphyrin uptake – K562-ABCB6 cells, flow cytometry, validation set, pilot screen (AID 588550); settings: K562-ABCB6 porphyrin accumulation, 1 h, at 10 µM, stronger effect = higher value;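 also: 0% = DMSO wells and 100% = benzethonium chloride 70 µM positive control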
Chain of ATP-binding cassette sub-family B member 6 (Homo sapiens) (Q9NP58 whole entry, looked up): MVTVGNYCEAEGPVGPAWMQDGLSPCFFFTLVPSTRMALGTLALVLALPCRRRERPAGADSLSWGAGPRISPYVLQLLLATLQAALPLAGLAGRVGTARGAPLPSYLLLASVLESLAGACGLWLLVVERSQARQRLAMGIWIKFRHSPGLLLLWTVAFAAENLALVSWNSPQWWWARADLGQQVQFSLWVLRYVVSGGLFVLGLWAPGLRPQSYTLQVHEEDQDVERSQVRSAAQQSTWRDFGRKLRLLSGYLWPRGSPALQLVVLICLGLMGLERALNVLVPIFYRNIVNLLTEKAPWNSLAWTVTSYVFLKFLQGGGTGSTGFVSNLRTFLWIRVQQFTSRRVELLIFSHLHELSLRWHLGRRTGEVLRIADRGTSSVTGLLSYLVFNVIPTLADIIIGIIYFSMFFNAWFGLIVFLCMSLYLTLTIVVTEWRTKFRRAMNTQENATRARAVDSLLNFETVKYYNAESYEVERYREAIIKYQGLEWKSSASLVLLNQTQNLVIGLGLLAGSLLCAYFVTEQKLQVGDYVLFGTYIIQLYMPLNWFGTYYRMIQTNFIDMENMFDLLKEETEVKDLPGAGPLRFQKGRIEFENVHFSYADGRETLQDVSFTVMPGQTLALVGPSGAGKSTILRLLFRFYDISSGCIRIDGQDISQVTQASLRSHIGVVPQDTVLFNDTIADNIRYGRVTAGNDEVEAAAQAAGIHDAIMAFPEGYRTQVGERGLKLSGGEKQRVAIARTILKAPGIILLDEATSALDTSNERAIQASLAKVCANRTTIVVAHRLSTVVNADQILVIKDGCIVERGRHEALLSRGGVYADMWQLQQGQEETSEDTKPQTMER

[16] = AML differentiation inducers, ER-HoxA9 marrow cells – cell-based, GFP/MAC1 double positive, flow cytometry, validation set, primary screen (AID 588685;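 active = differentiation response of at least 50%, scaled between solvent and reference control, from cells with both markers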;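 also: compound exposure lasts four days before antibody staining and flow analysis; 0% = DMSO wells and 100% = 5 µM fulvestrant positive control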); settings: stronger effect = higher value, normalized: vehicle 0, fulvestrant 100

COc1ccc(C(=O)Nc2cccnc2)cc1C(=O)Nc1cccnc1
65%: double positive events [6]
inactive: percent of DMSO control GFP [1] 104% | GFP response vs DMSO [2] 107% | percent response of DMSO control [3] 102% | GFP response vs DMSO [4] 107% | GFP response, % of DMSO [5] 106% | vesicle binding response [6] 191% | inhibition [7] -3.77% | superoxide response (% of plate) [8] 104% | aptamer binding inhibition [9] 2% | response [10] 9.93% | inhibition [11] -14.1% | response [12] 0.74% | binding (% of control) [13] 99% | efflux inhibition (fraction of control) [14] -0.11 | inhibition [15] 8% | differentiation response [16] 13%

CC(=O)c1cc2c(cc1NC(=O)c1ccco1)OCCO2
58.2%: double positive events [6]
inactive: percent of DMSO control GFP [1] 103% | GFP response vs DMSO [2] 107% | percent response of DMSO control [3] 109% | GFP response vs DMSO [4] 120% | GFP response, % of DMSO [5] 110% | vesicle binding response [6] 178% | inhibition [7] 10.8% | superoxide response (% of plate) [8] 91.9% | aptamer binding inhibition [9] 1% | response [10] -30.9% | inhibition [11] -8.68% | response [12] -7.07% | binding (% of control) [13] 99.5% | efflux inhibition (fraction of control) [14] -0.04 | inhibition [15] 2% | differentiation response [16] -11.9%

Cc1cc(=O)c2c(O)c(O)ccc2o1
inactive: percent of DMSO control GFP [1] 102% | GFP response vs DMSO [2] 107% | percent response of DMSO control [3] 98.9% | GFP response vs DMSO [4] 90.7% | GFP response, % of DMSO [5] 101% | vesicle binding response [6] 30% | inhibition [7] -7.72% | superoxide response (% of plate) [8] 105% | aptamer binding inhibition [9] -4% | response [10] 5.76% | inhibition [11] -12.7% | response [12] -0.09% | binding (% of control) [13] 98.5% | efflux inhibition (fraction of control) [14] -0.07 | inhibition [15] 7% | differentiation response [16] 9.04%
60.3%: double positive events [6]

COc1cc(C(=O)NCCCCCC(=O)O)cc(OC)c1OC
inactive: percent of DMSO control GFP [1] 104% | GFP response vs DMSO [2] 105% | percent response of DMSO control [3] 102% | GFP response vs DMSO [4] 103% | GFP response, % of DMSO [5] 108% | vesicle binding response [6] 199% | inhibition [7] 5.61% | superoxide response (% of plate) [8] 100% | aptamer binding inhibition [9] 2% | response [10] 11.2% | inhibition [11] -5.4% | response [12] 1.93% | binding (% of control) [13] 101% | efflux inhibition (fraction of control) [14] -0.23 | inhibition [15] 1% | differentiation response [16] -19.2%
65.5%: double positive events [6]

Cc1nc(N)nc2c1CCCC2
inactive: percent of DMSO control GFP [1] 89.1% | GFP response vs DMSO [2] 133% | percent response of DMSO control [3] 99.2% | GFP response vs DMSO [4] 74.8% | GFP response, % of DMSO [5] 94.9% | vesicle binding response [6] 179% | inhibition [7] 6.46% | superoxide response (% of plate) [8] 102% | aptamer binding inhibition [9] 5% | response [10] -4.6% | inhibition [11] -2.43% | response [12] -0.37% | binding (% of control) [13] 109% | efflux inhibition (fraction of control) [14] -0.31 | inhibition [15] 13% | differentiation response [16] -9.83%
62.1%: double positive events [6]

CC(=O)Nc1ccccc1C(=O)C(=O)Nc1ccccc1
inactive: percent of DMSO control GFP [1] 99.1% | GFP response vs DMSO [2] 99.6% | percent response of DMSO control [3] 99.6% | GFP response vs DMSO [4] 114% | GFP response, % of DMSO [5] 97.5% | vesicle binding response [6] 83.6% | inhibition [7] 6.4% | superoxide response (% of plate) [8] 102% | aptamer binding inhibition [9] 1% | response [10] -12.9% | inhibition [11] 35.2% | response [12] -3.86% | binding (% of control) [13] 95.3% | efflux inhibition (fraction of control) [14] -0.35 | inhibition [15] 2% | differentiation response [16] 29.6%
60.9%: double positive events [6]

O=C(COc1ccccc1)Nc1ccc2c(c1)C(=O)N(CC1CCCO1)C2=O (stereo not drawn)
active: efflux inhibition (fraction of control) [14] 0.47
inactive: percent of DMSO control GFP [1] 100% | GFP response vs DMSO [2] 102% | percent response of DMSO control [3] 102% | GFP response vs DMSO [4] 113% | GFP response, % of DMSO [5] 106% | vesicle binding response [6] 179% | inhibition [7] 13.7% | superoxide response (% of plate) [8] 110% | aptamer binding inhibition [9] 3% | response [10] 3.99% | inhibition [11] 4.36% | response [12] -0.92% | binding (% of control) [13] 100% | inhibition [15] -12% | differentiation response [16] -8.96%
61.5%: double positive events [6]

O=C(/C=C/c1ccco1)Nc1ccccc1C(=O)O
inactive: percent of DMSO control GFP [1] 98.1% | GFP response vs DMSO [2] 105% | percent response of DMSO control [3] 107% | GFP response vs DMSO [4] 94.8% | GFP response, % of DMSO [5] 109% | vesicle binding response [6] 205% | inhibition [7] -31.9% | superoxide response (% of plate) [8] 124% | aptamer binding inhibition [9] 11% | response [10] 5.64% | inhibition [11] -15.5% | response [12] 3.27% | binding (% of control) [13] 105% | efflux inhibition (fraction of control) [14] -0.3 | inhibition [15] -11% | differentiation response [16] 23.2%
65.9%: double positive events [6]

CCOC(=O)C1C(=O)OC2(CCOC(C)(C)C2)C1C(=O)OCC (stereo not drawn)
70.8%: double positive events [6]
inactive: percent of DMSO control GFP [1] 109% | GFP response vs DMSO [2] 108% | percent response of DMSO control [3] 102% | GFP response vs DMSO [4] 125% | GFP response, % of DMSO [5] 108% | vesicle binding response [6] 8780% | inhibition [7] 10.5% | superoxide response (% of plate) [8] 102% | aptamer binding inhibition [9] 5% | response [10] 16.1% | inhibition [11] -2.89% | response [12] -6.07% | binding (% of control) [13] 102% | efflux inhibition (fraction of control) [14] 0.15 | inhibition [15] 6% | differentiation response [16] -4%
